# Assay results taken from the OligoGym collection.
# Molecular target: PALB2
# Assay: pooled miR-30 sensor sort-seq; sequence = guide strand
# Conditions: shRNA
# Note: reference of the scale not given here.
row,Sequence,sensor-assay potency score (higher = more potent)
1,TTGAATAAATAATTTTTCGTGC,-0.674
2,TTGTTCTAACATAATATTCTGC,-0.275
3,TTCTTGAACTTGGTTGTCCTGT,0.276
4,TTCCTGTGTATCTTCTACCAGG,-0.953
5,TACAGCATCACACCCACGCTGA,-0.615
6,TATAGCTTTATTTACAAGGAGG,-1.15
7,TACATGGCTCTTTACAACCGGC,-0.961
8,TTTGTATAGGTAATCCTCCTGG,0.029
9,TAAATTTTTACTTGCATCCTTA,0.122
10,TTTGCTACTGATTTCTTCCTGT,0.661
11,TAACATAATATTCTGCAGGAAA,-1.13
12,TTAGGAATGTATCAACACCTTT,-0.84

# Molecular target: PALM2-AKAP2
# Assay: as above
# Conditions: shRNA
row,Sequence,sensor-assay potency score (higher = more potent)
1,TTTTAGATTTGTGTGTCTCATA,-0.987
2,TCTGGCAACATCATTATCCAGG,-0.478
3,TTTCTCATGCTCGTCATCCTCA,0.127
4,TTGTCAATCATGCTTGCGCGTT,-1.12
5,TTCTAATGCAGTATTGTTCTTT,0.398
6,TTGAACAGGAGAAGACACCTGA,1.01
7,TTGACAGATCTTGAGAACTGAT,-0.51
